Experimental findings from PubChem BioAssay are described below.

One test has as its target Albumin (Bos taurus) (UniProt P02769). Briefly: compounds binding labelled BSA control protein – biochemical, small-molecule microarray, Alexa647 label, 635/667 nm fluorescence, artefact control for SMM control protein annotation, profiling panel (AID 1118).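 Also: score merges 667 nm emission intensity and signal-to-noise per printed compound spot.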 The following applies: BSA-A647 binding, fluorescence 635 nm, higher = more signal.
A short description of test [1]: probe aXIP binding to arrayed compounds – biochemical, NeuroSMM set, 635/667 nm fluorescence, primary screen (AID 1119).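 Also: probe is the protein aXip251-270 applied at 1 µg/mL to compound-printed slides; binding of probe to printed compounds measured as 667 nm fluorescence plus signal to noise.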 The following applies: small-molecule microarray, higher = more signal, called active from +8 up or from −8 down.
Test [2] in a line: probe aNOTCH3 binding on compound microarray – biochemical, small-molecule microarray, 635/667 nm fluorescence, primary screen (AID 1120).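 Also: probe is a biotin-tagged antibody raised against NOTCH3 rather than NOTCH3 protein; score merges spot fluorescence near 667 nm with spot signal to noise.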 The following applies: higher = more signal.
Test [3] is described as follows: probe aNOTCH2 binding on compound microarray – biochemical, small-molecule microarray, 635/667 nm fluorescence, primary screen (AID 1121).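 Also: score merges feature fluorescence read at 667 nm with its signal to noise.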 The following applies: higher = more signal.
The target of test [4] is Carbonic anhydrase 2 (Homo sapiens) (UniProt P00918). Briefly: compounds binding carbonic anhydrase 2 – biochemical, small-molecule microarray, Alexa647-labelled CAII, profiling panel (AID 1122). The following applies: CAII-A647 binding fluorescence, higher = more signal.
A short description of test [5]: COS7 lysate on small-molecule microarray, probe aHis, 635 nm (AID 1123).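 Also: z-score combines 667nm fluorescence intensity with signal-to-noise per printed compound spot.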 The following applies: COS7 cell lysate, fluorescence, higher = more signal.
Test [6] is described as follows: probe aLAP1 signal on lysate-treated microarray – cell lysate, small-molecule microarray, COS7 lysate, primary screen (AID 1124).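 Also: lysate comes from COS7 cells expressing LAP1 and is applied at 0.3 µg/mL; score merges spot fluorescence near 667 nm with signal-to-noise over triplicate slides.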 The following applies: probe aLAP1, fluorescence, higher = more signal.
The next test deals with Sam68 (KHDRBS1). Put plainly: compounds binding KHDRBS1 protein – biochemical, small-molecule microarray, 635 nm fluorescence, primary screen (AID 1125).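 Also: score merges 667 nm channel intensity with signal to noise over triplicate slides.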 The following applies: higher = more signal.
The test system of test [7] is Chordin-like protein 2 (CHRDL2). Put plainly: compounds binding chordin-like 2 – biochemical, small-molecule microarray, 635 nm fluorescence, primary screen (AID 1126).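 Also: printed compound slides probed with Chrdl2 protein at 4 µg/mL for 1 h at 4 C; score merges 667 nm emission intensity with signal to noise over three replicate slides.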 The following applies: fluorescence 635 nm, higher = more signal.
Test [8] deals with Concanavalin-A (Canavalia ensiformis) (UniProt P02866). Briefly: compounds binding concanavalin A lectin – biochemical, small-molecule microarray, Alexa647 label, 635 nm, artefact control for SMM control protein annotation, primary screen (AID 1127).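 Also: z combines 667 nm emission intensity with signal-to-noise across three replicate slides.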 The following applies: ConA-A647 binding fluorescence, higher = more signal.
Chain of Concanavalin-A (Canavalia ensiformis) (P02866 whole entry, looked up): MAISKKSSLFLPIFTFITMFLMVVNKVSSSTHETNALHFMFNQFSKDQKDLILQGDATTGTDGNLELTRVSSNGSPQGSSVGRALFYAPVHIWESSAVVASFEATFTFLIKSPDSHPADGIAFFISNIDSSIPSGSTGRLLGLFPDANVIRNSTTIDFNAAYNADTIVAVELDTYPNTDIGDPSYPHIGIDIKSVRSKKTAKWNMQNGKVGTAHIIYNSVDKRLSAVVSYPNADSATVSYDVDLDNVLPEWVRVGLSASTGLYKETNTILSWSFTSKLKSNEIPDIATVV
Test [9] in a line: compounds binding Alexa647 anti-His antibody – biochemical, small-molecule microarray, 635 nm fluorescence, artefact control for SMM control protein annotation, primary screen (AID 1128).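 Also: score merges feature fluorescence with signal-to-noise for each printed compound spot.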 The following applies: higher = more signal.
Test [10] has as its system Human papillomavirus type 1a E7 protein (residues 1-88). Put plainly: HPV1a E7 small-molecule binders, primary screen, biochemical, small-molecule microarray, residues 1-88, 635 nm (AID 1129). The following applies: small-molecule microarray binding, fluorescence 635 nm; higher = more signal.
The target in test [11] is Focal adhesion kinase 1 (Homo sapiens) (UniProt Q05397). Put plainly: PTK2 protein binding on printed compound slides – biochemical, small-molecule microarray, 635/667 nm fluorescence, BSA, DTT, primary screen (AID 1130).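 Also: composite of spot emission at 667 nm and signal to noise over triplicate slides.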 The following applies: 635 nm fluorescence, higher = more signal.
Chain of Focal adhesion kinase 1 (Homo sapiens) (Q05397 whole entry, looked up): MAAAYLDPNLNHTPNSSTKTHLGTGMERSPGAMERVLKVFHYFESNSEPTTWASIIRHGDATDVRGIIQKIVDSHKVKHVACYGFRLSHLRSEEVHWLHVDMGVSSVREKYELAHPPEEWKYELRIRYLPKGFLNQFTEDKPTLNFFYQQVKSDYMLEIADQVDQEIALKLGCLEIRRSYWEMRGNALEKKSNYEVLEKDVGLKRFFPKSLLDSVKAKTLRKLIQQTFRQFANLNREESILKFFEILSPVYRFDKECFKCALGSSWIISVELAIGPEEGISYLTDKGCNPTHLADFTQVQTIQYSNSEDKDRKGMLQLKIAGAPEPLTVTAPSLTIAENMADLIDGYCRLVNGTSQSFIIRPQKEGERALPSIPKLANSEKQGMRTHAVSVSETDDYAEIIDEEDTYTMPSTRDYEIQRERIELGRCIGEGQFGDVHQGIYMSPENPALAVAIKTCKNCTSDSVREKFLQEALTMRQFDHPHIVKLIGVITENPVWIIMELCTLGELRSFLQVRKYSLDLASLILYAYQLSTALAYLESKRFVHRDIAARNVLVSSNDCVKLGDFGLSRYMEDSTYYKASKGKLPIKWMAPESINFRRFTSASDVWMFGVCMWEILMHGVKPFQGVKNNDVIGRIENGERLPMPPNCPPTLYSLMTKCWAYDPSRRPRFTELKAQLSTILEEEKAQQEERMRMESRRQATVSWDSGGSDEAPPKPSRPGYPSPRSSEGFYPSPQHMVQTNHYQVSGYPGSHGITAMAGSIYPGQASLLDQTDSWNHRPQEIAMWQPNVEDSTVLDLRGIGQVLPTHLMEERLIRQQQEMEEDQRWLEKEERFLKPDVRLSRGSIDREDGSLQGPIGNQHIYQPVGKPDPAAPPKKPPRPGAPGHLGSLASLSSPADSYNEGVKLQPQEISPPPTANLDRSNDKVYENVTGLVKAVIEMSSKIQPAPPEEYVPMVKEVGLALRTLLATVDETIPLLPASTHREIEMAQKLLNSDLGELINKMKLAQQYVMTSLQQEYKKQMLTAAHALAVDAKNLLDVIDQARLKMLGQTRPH
For test [12], the system named is Fibrinogen (Alexa647-labelled). Briefly: Alexa647-fibrinogen binding to printed small molecules – biochemical, small-molecule microarray, 635/667 nm fluorescence, artefact control for SMM control-protein annotation, profiling panel (AID 1131).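 Also: z-score merges 667 nm fluorescence with per-spot signal-to-noise over triplicate slides.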 The following applies: fibrinogen-A647 binding fluorescence, higher = more signal.
In test [13] the target is Follistatin (Homo sapiens) (UniProt P19883). Put plainly: FST protein binding to printed compounds – biochemical, small-molecule microarray, 635/667 nm fluorescence, primary screen (AID 1132). The following applies: 635 nm fluorescence, higher = more signal.
Chain of Follistatin (Homo sapiens) (P19883 whole entry, looked up): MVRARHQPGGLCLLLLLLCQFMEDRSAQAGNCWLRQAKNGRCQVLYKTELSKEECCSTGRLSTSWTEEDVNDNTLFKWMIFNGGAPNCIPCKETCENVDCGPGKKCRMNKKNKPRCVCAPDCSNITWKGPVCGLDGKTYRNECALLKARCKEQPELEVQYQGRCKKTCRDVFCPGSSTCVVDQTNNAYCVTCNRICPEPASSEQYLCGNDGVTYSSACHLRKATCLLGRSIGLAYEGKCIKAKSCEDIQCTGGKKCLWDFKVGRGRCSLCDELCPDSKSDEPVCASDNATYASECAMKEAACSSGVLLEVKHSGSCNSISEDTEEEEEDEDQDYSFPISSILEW
Test [14] concerns the target Fibroblast growth factor 2 (Homo sapiens) (UniProt P09038). Put plainly: basic fibroblast growth factor binding to printed compounds – biochemical, small-molecule microarray, 635/667 nm fluorescence, primary screen (AID 1133). The following applies: FGF2, fluorescence 635/667, higher = more signal.
A short description of test [15]: JC-1 mitochondrial potential readout, lung cancer cells – cell-based, A549, JC-1 fluorescence, basal, 24 h, 100 nL, profiling panel (AID 1138).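 Also: A549 lung adenocarcinoma cells under basal conditions with no added stimulus; test concentration not given here.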 The following applies: higher = more signal.
Another test deals with Lefty1. Put plainly: Lefty1 protein binding to printed compounds – biochemical, small-molecule microarray, 635/667 nm fluorescence, primary screen (AID 1139). The following applies: fluorescence 635/667, higher = more signal.
The test system of test [16] is wheat germ agglutinin (Triticum aestivum), Alexa647-labelled. Briefly: Alexa647-WGA lectin binding to printed small molecules – biochemical, small-molecule microarray, 635/667 nm fluorescence, artefact control for SMM control-protein annotation, profiling panel (AID 1140).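 Also: score merges 667 nm feature emission with signal to noise over triplicate slides.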 The following applies: WGA-A647 binding, 635 nm fluorescence, higher = more signal.
In test [17] the target is Luciferin 4-monooxygenase (Photinus pyralis) (UniProt P08659). Briefly: inhibition of purified Photinus pyralis luciferase – biochemical, luminescence, purified enzyme, 2006 set, primary screen (AID 1141).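 Also: cell-free assay with purified firefly luciferase at 100 ng per well in PBS; test concentration not given here.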 The following applies: purified firefly luciferase, SteadyGlo luminescence, 30 min; higher = more signal, called active from +8 up or from −8 down.
Chain of Luciferin 4-monooxygenase (Photinus pyralis) (P08659 whole entry, looked up): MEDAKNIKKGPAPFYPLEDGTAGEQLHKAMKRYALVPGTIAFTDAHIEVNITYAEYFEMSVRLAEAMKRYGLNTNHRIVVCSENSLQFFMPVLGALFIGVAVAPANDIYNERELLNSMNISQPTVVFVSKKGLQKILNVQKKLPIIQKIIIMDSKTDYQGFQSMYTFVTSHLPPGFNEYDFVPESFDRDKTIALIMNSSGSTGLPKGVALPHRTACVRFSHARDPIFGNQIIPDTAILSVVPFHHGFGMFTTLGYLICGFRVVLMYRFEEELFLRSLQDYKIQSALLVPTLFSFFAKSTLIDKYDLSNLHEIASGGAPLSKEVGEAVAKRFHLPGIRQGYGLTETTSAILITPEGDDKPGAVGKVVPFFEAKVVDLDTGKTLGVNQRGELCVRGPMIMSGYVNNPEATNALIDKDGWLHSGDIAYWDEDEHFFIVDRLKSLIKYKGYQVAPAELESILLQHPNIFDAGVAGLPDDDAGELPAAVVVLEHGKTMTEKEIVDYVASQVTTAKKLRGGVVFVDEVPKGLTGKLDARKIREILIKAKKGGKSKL

The source made the active and inactive calls.

Chain of Albumin (Bos taurus) (P02769 whole entry, looked up): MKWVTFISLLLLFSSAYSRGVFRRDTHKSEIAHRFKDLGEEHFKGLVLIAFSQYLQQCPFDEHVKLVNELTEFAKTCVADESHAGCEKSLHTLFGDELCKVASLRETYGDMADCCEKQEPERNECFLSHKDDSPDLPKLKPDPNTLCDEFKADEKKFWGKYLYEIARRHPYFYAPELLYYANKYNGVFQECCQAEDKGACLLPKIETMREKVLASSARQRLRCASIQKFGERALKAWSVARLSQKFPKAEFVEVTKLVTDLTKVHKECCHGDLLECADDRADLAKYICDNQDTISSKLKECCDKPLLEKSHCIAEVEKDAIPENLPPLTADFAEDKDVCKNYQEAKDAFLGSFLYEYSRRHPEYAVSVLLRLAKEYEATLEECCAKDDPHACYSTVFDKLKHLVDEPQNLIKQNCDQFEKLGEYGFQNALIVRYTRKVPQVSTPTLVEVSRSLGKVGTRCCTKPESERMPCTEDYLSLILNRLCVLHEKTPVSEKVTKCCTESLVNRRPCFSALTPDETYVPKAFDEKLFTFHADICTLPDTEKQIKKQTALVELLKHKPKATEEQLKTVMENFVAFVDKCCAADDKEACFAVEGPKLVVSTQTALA
Chain of Fibroblast growth factor 2 (Homo sapiens) (P09038 whole entry, looked up): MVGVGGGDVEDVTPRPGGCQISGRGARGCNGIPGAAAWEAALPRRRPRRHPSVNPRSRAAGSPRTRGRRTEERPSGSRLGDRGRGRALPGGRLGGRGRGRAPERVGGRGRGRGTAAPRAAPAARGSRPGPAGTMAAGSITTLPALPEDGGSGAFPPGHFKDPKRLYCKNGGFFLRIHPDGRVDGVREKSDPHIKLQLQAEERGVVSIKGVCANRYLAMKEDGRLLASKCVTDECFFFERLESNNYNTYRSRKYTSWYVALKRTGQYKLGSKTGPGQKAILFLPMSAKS

Take `O=c1cccc(-c2ccco2)o1`: the composite z-score is 0.167 in the test with Albumin (Bos taurus); 0.0522 in test [2]; -0.127 in test [3]; 0.25 in [4]; 0.193 in [5]; 0.462 in [6]. Moreover, the composite z-score in the test with Sam68 (KHDRBS1) came out at 0.969; in test [7] it was 1.05; in test [8], 0.495; in test [9], 0.645; in [10], 0.471; in test [11] it was 0.082. For the same compound, the composite z-score was 0.476 in test [12]; 1.3 in test [13]; 0.879 in [14]; 1.02 in the test on Lefty1; 0.138 in test [16]. Also, the composite Z-score in test [1] is 0.207 (inactive). Besides, the z-score was -0.262 in [15] and 0.405 (inactive) in test [17].
With `C=C(/C(=C/C[C@@H](OC(C)=O)c1ccc(CO)o1)c1cc(C(=O)OC)ccc1OC)C(C)C`, the composite z-score was 0.461 in the test with Albumin (Bos taurus); 0.232 in [2]; -0.124 in [3]; 0.662 in test [4]; 1.31 in [5]; 0.0806 in test [6]. The composite z-score turned out to be 0.561 in the test with Sam68 (KHDRBS1); 0.0347 in test [7]; 0.395 in test [8]; 1.54 in [9]; 0.659 in [10]; 0.571 in test [11]. Further, the composite z-score was 0.0384 in [12]; 0.913 in test [13]; 0.682 in test [14]; 0.564 with Lefty1; 0.427 in test [16]. In test [1], the composite Z-score is -0.0662 (inactive). Moreover, the z-score was -0.237 in test [15] and -3.52 (inactive) in test [17].
Turning to `CC(C)CCC[C@@H](C)[C@H]1CC[C@@]2(C)C3=C(CC[C@]12C)[C@@]1(C)CC[C@H](OC(=O)c2ccccc2)C(C)(C)C1CC3` (stereo not given in full), the composite z-score with Albumin (Bos taurus) was 0.181; in test [2], -0.0074; in test [3] it was -0.181; in test [4] it was -0.103; in test [5], 0.275; in test [6], -0.0606. The composite z-score was 0.248 with Sam68 (KHDRBS1); 0.418 in [7]; 0.115 in test [8]; 0.226 in test [9]; 0.29 in test [10]; -0.0586 in test [11]. In addition, the composite z-score in test [12] came to 0.816; in test [13], 0.438; in test [14] it was 0.288; in the test with Lefty1, 0.591; in test [16], 0.134. Moreover, the composite Z-score in test [1] is 0.115 (inactive). Besides, the results for the z-score in [15] and in test [17] were 0.442 and -0.0355 (inactive), respectively.
For the compound `O=C1NC(=O)C2C1C=CC(C(O)c1ccccn1)N2Nc1ccc(Cl)cc1Cl` (stereo not given), the composite z-score was found to be 1.02 with Albumin (Bos taurus); 0.0773 in test [2]; 0.0554 in [3]; 0.815 in test [4]; 3.23 in test [5]; 0.048 in test [6]. Further, the composite z-score is 0.25 in the test on Sam68 (KHDRBS1); -0.44 in [7]; 0.786 in test [8]; 0.713 in test [9]; 0.676 in test [10]; 0.473 in [11]. Moreover, the composite z-score in [12] came to 0.717; in test [13], 0.101; in [14], 0.0367; with Lefty1, 0.181; in [16], 1.11. Moreover, in test [1], the composite Z-score is 0.222 (inactive). The z-score was 1.07 in test [15] and 0.237 (inactive) in test [17].
As to `CC(C)CNC(=O)[C@@]1(C)c2ccccc2C(=O)N(Cc2cc(C(F)(F)F)cc(C(F)(F)F)c2)[C@H]1c1ccc(CO)cc1`, the composite z-score with Albumin (Bos taurus) is 0.184; in test [2], -0.242; in test [3] it was -0.111; in [4] it was 0.72; in [5], 0.79; in test [6] it was -0.205. In addition, the composite z-score is 0.108 with Sam68 (KHDRBS1); -0.307 in [7]; 0.0758 in test [8]; -0.738 in test [9]; -0.391 in test [10]; -0.342 in test [11]. Besides, the composite z-score in [12] is -1.03; in test [13], -0.117; in test [14], 0.0193; in the test on Lefty1, 0.0325; in [16], -0.356. Also, the composite Z-score in test [1] is 0.635 (inactive). Besides, the z-score in test [15] is 0.843; in test [17], -0.0582 (inactive).
